Source: PubChem BioAssay (Tox21)
Values without a mark were called inactive. Records with an inconclusive call do not appear. Where a call stands in place of a potency, no number is given. Active and inactive are the calls of the source. Unless noted, the call rests on the fitted dose curve; in most records, active means well fitted curve in the direction sought with a large enough effect in the repeat runs; inconclusive means weak or mixed curves; inactive means no such curve, though single readings can be large; an effect the other way counts as inactive or inconclusive.

Columns and labels:
[1] = qHTS assay to identify small molecule antagonists of the retinoid acid receptor (RAR) signaling pathway - cell viability counter screen (AID 1159551); further: nearly all actives have a fitted effect of over 35% in size
In short: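 Cytotoxicity counter screen: ATP content quantified by CellTiter-Glo luminescence in C3RL4 cells treated 6 hr at 37 C with compound and retinol (1 uM final). Cells plated at 1,000/well and cultured overnight before dosing.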

[2] = qHTS assay to identify small molecule antagonists of the retinoic acid receptor (RAR) signaling pathway (AID 1159552; further: nearly all actives have a fitted effect of over 50% in size)
In short: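 Readout: luciferase luminescence, 30 min post-reagent at RT. Setup: C3RL4 RARE reporter cells, compounds plus retinol 1 uM final, 6 hr incubation at 37 C and 5% CO2.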

[3] = qHTS assay to identify small molecule agonists of the retinoic acid receptor (RAR) signaling pathway (AID 1159553); further: potency means the concentration at half of the fitted maximal effect
In short: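 Luminescence was measured 30 min after luciferase reagent addition at room temperature. Before that, C3RL4 reporter cells (1,000 per well, plated overnight) were treated with compound for 6 hr at 37 C and 5% CO2.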

[4] = qHTS assay to identify small molecule antagonists of the estrogen related receptor (ERR) signaling pathway from Tox21 library - cell viability counter screen (AID 1224834); further: nearly all actives have a fitted effect of over 30% in size
In short: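 CellTiter-Fluor fluorescence, read after 30 min at 37 C, measures viability of ERR cells. Cells plated at 2,000/well and incubated 6 h before pin-tool compound addition, then exposed 17.5 hours at 37 C.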

[5] = molecular target: Luciferin 4-monooxygenase (Photinus pyralis) (UniProt P08659); assay: qHTS assay to identify small molecule inhibitors of firefly luciferase (AID 1224835); further: nearly all actives have a fitted effect of over 25% in size; further: potency means the concentration at half of the fitted maximal effect
Sequence of Luciferin 4-monooxygenase (Photinus pyralis) (P08659 whole entry, looked up): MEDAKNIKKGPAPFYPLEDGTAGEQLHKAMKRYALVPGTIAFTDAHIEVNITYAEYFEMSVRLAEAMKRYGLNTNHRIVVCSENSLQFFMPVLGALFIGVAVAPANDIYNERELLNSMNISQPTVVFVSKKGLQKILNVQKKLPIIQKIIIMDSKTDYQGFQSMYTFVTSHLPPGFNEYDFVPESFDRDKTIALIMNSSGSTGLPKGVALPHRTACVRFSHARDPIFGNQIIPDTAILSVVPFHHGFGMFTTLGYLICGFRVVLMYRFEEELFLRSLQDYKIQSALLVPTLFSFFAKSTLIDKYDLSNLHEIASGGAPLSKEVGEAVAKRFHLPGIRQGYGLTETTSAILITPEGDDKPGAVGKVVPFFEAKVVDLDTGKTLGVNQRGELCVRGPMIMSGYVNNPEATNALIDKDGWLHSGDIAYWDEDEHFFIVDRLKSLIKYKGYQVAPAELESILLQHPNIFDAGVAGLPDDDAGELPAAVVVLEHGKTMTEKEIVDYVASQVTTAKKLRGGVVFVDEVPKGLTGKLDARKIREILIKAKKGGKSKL
In short: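 Inhibition of purified Photinus luciferase is measured by luminescence. Substrate levels (D-luciferin, ATP) sit at their KM values. Each compound is tested in a concentration series.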

[6] = qHTS assay to identify small molecule agonists of the constitutive androstane receptor (CAR) signaling pathway - cell viability counter screen (AID 1224836); further: nearly all actives have a fitted effect of over 45% in size
In short: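 Compound titrations (15 concentrations) went onto HepG2-CYP2B6-hCAR cells 4 h after seeding, alongside PK11195 at a final 0.75 uM; a 23 h, 37 C/5% CO2 incubation preceded CellTiter-Fluor viability measurement.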

[7] = qHTS assay to identify small molecule antagonists of the constitutive androstane receptor (CAR) signaling pathway - cell viability counter screen (AID 1224837); further: nearly all actives have a fitted effect of over 45% in size
In short: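 Cytotoxicity counter-screen: CellTiter-Fluor fluorescence after 23 h compound exposure (15-point qHTS) in double-stable HepG2-CYP2B6-hCAR cells, with 50 nM CITCO added.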

[8] = molecular target: Nuclear receptor subfamily 1 group I member 3 (Homo sapiens) (UniProt Q14994); assay: qHTS assay to identify small molecule antagonists of the constitutive androstane receptor (CAR) signaling pathway (AID 1224838);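 further: HepG2 cells stably expressing hCAR with CYP2B6 luciferase reporter stimulated by CITCO; nearly all actives have a fitted effect of over 40% in size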
Sequence of Nuclear receptor subfamily 1 group I member 3 (Homo sapiens) (Q14994 whole entry, looked up): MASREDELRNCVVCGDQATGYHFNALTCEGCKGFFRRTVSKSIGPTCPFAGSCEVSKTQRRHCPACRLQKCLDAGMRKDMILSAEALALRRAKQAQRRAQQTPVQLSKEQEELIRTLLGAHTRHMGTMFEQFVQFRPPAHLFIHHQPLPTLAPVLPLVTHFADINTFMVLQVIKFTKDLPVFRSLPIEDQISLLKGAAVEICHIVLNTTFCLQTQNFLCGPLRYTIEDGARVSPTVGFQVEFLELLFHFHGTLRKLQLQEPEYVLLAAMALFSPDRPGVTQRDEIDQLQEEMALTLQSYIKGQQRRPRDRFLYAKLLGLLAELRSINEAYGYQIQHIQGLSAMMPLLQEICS
In short: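 Antagonism measured as luciferase signal (ONE-Glo, 30 min, room temperature) in CAR-stimulated cells: HepG2-CYP2B6-hCAR double-stable line exposed 24 hr at 37 C to compound in a 15-point series plus 50 nM CITCO.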

[9] = molecular target: Nuclear receptor subfamily 1 group I member 3 (Homo sapiens) (UniProt Q14994); assay: qHTS assay to identify small molecule agonists of the constitutive androstane receptor (CAR) signaling pathway (AID 1224839); further: nearly all actives have a fitted effect of over 15% in size; further: potency means the concentration at half of the fitted maximal effect;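 on activation: HepG2 cells stably carrying human CAR and a CYP2B6 luciferase reporter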
In short: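 In this screen, CAR-driven CYP2B6 promoter activity is measured by luminescence in HepG2-CYP2B6-hCAR cells after 24 h with test compounds and 0.75 uM PK11195 (final concentration).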

[10] = qHTS assay to identify small molecule antagonists of the estrogen related receptor signaling pathway with the pleiotropic PPARgamma coactivator (PGC) from Tox21 10K library - cell viability counter screen (AID 1224840; active means well fitted cell-killing curve with a large enough effect in the repeat runs, not every such curve was filed as active; further: nearly all actives have a fitted effect of over 40% in size)
In short: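 Counter-screen for cytotoxicity: after 17.5 h compound exposure at 37 C, CellTiter-Fluor reagent added to PGC/ERR cells for 30 min and fluorescence read. Cells were seeded at 2,000 per well 6 h before dosing.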

[11] = molecular target: Thyrotropin receptor (Homo sapiens) (UniProt P16473); assay: qHTS assay to identify small molecule agonists of the thyroid stimulating hormone receptor (TSHR) signaling pathway (AID 1224843; calls by dose curve; further: nearly all actives have a fitted effect of over 45% in size)
Sequence of Thyrotropin receptor (Homo sapiens) (P16473 whole entry, looked up): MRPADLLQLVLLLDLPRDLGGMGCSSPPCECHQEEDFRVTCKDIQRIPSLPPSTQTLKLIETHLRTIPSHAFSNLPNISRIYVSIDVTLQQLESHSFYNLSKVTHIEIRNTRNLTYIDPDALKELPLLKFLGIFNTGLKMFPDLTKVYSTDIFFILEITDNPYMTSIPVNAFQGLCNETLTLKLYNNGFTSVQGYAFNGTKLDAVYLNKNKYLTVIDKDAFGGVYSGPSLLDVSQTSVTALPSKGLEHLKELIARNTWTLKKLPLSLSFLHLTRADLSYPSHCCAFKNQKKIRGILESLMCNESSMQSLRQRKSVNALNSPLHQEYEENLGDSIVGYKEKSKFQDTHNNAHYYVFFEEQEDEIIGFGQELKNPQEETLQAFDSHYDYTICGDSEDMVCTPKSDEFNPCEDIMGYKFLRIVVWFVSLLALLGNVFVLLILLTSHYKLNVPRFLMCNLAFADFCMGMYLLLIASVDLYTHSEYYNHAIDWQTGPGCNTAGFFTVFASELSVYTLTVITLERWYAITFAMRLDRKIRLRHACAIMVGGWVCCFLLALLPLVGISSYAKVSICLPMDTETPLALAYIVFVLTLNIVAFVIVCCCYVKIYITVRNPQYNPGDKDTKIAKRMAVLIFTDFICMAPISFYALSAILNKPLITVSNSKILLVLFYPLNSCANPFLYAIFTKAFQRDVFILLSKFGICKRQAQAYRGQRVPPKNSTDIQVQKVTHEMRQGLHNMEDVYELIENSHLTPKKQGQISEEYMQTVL
In short: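 Agonist activity read as cAMP rise via d2/cryptate HTRF competition, 1 h room-temperature detection, in HEK293 cells expressing TSHR. Fifteen-point titrations, each run in triplicate, with a 30 min room-temperature incubation beforehand.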

[12] = qHTS assay to identify small molecule agonists of the hypoxia (HIF-1) signaling pathway - cell viability counter screen (AID 1224844; calls by dose curve; further: nearly all actives have a fitted effect of over 50% in size)
In short: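 Cytotoxicity measured by CellTiter-Glo ATP luminescence in the wells also read for beta-lactamase signal. Cells were HRE-bla ME-180 (2,000/well, 0.5% dialyzed FBS), exposed to compounds for 17 h at 37C.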

[13] = qHTS assay to identify small molecule agonists of H2AX (AID 1224845; active means well fitted activation curve with a large enough effect in the signal ratio in the repeat runs, not every such curve was filed as active; the % refers to the signal ratio)
In short: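 Phospho-H2AX Ser139 measured by HTRF (ex 320 nm; em 665 and 620 nm) after 24 hr antibody incubation. Compounds, 15 concentrations, 0.76% DMSO, were applied to CHO-K1 cells for 3hr at 37C before lysis.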

[14] = qHTS assay to identify small molecule agonists of the hypoxia (HIF-1) signaling pathway (AID 1224846; active means well fitted activation curve with a large enough effect in the signal ratio in the repeat runs, not every such curve was filed as active; the % refers to the signal ratio)
In short: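 Compounds added to ME-180 cells carrying hypoxia-response-element beta-lactamase reporter (0.5% dialyzed FBS, 5 h preplating), 17 h at 37C; agonist activity detected by CCF4-AM B/G FRET read-out.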

[15] = qHTS assay to identify small molecule agonists of H2AX - cell viability counter screen (AID 1224847; calls by dose curve; further: top concentration of the series differs between compounds; nearly all actives have a fitted effect of over 30% in size)
In short: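 Read-out: CellTiter-Glo luminescence, 30 min RT. Cells: wild-type CHO-K1, 1000/well, 10% FBS, plated overnight at 37C. Treatment: 15 concentrations, 3 hr, 37C, 0.76% DMSO.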

[16] = qHTS RealTime-Glo MT Cell Viability Assay in HepG2 cells - 24 hour (AID 1224867); further: nearly all actives have a fitted effect of over 50% in size
In short: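 Real-time, nonlytic viability: 600 HepG2 cells/well mixed with NanoLuc enzyme plus prosubstrate; 5 h settle, compound (DMSO) added by pintool; luminescence monitored over 40 h at 37 C.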

[17] = qHTS assay to identify small molecule antagonists of the estrogen related receptor signaling pathway with the pleiotropic PPARgamma coactivator (PGC) from Tox21 10K library (AID 1224841; call rule not given here; further: actives are mostly falling curves and most rising ones were filed inactive; nearly all actives have a fitted effect of over 50% in size)
In short: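 Luminescence (One-Glo, 30 min at room temperature) after 18 h compound treatment at 37 C of PGC/ERR reporter cells plated at 2,000 cells/well and settled 6 h beforehand.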

[18] = qHTS assay to identify small molecule agonists of the estrogen related receptor signaling pathway with the pleiotropic PPARgamma coactivator (PGC) from Tox21 10K library (AID 1224842); further: nearly all actives have a fitted effect of over 15% in size
In short: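 Luminescence from One-Glo (30 min, room temperature) measured after PGC/ERR cells had 18 h at 37 C with pinned compound (23 nL in DMSO). Cells had been seeded at 2,000 per well and pre-incubated 6 h.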

[19] = qHTS assay to identify small molecule agonists of the estrogen related receptor (ERR) signaling pathway from Tox21 library (AID 1224849; calls by dose curve; further: nearly all actives have a fitted effect of over 15% in size); details: ERR reporter cell line, ONE-Glo luciferase, 18 h; at 92.4 µM (top of the series) unless noted
In short: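 Luminescent agonist read-out (One-Glo, 30-minute room-temperature incubation) following 18-hour compound treatment at 37 C of the ERR cell line, which had been plated 6 hours before dosing.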

[20] = qHTS assay to identify small molecule antagonists of the estrogen related receptor (ERR) signaling pathway from Tox21 library (AID 1224848); further: nearly all actives have a fitted effect of over 50% in size
In short: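 Luciferase luminescence (ONE-Glo, 30 min room temperature) was the read-out. Cells of the NTP-supplied ERR line, 2,000 per well, were given 6 h at 37 C before compound addition in DMSO and 18 h exposure at 37 C.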

Row | SMILES | outcome [1] | outcome [2] | Potency [3] | outcome [4] | Potency [5] | outcome [6] | outcome [7] | outcome [8] | Potency [9] | outcome [10] | Potency [11] | outcome [12] | outcome [13] | outcome [14] | outcome [15] | outcome [16] | Potency [17] | Potency [18] | activity change, positive = activation [19] | outcome [20]
1 | CCCCN=C(N)N=C(N)N | inactive | inactive | inactive | inactive | inactive | inactive | inactive | inactive | inactive | inactive | inactive | inactive | inactive | inactive | inactive | inactive |  |  |  | 
2 | CCCCNCC | inactive | inactive | inactive | inactive | inactive | inactive | inactive | inactive | inactive | inactive | inactive | inactive | inactive | inactive | inactive | inactive |  |  |  | 
3 | CCCCOCCCC | inactive | inactive | inactive | inactive | inactive | inactive | inactive | inactive | inactive | inactive | inactive | inactive | inactive | inactive | inactive | inactive | inactive | inactive | 4.99% | 
4 | CCCCN1C(=O)c2ccccc2C1=O | inactive | inactive | inactive | inactive | inactive | inactive | inactive | inactive | inactive | inactive | inactive | inactive | inactive | inactive |  | inactive | inactive | inactive | 6.09% | inactive
5 | C/C(=N\O)c1ccc(OCC(=O)N2CCCCC2)cc1 | inactive | inactive | 3.76 µM (active) | inactive | 12.3 µM (active) | inactive | inactive | inactive | 4.22 µM (active) | inactive | inactive | inactive | inactive | inactive | inactive | inactive |  |  |  | 
6 | Cc1cc(N)no1 | inactive | inactive | inactive | inactive | inactive | inactive | inactive | inactive | inactive | inactive | inactive | inactive | inactive | inactive | inactive | inactive |  |  |  | 
7 | O=P(O)(O)C(O)(Cc1cccnc1)P(=O)(O)O | inactive | inactive | inactive | inactive | inactive | inactive | inactive | inactive | inactive | inactive |  | inactive | inactive | inactive | inactive | inactive |  |  |  | 
8 | C[C@@H]1CCC[C@H](C)N1CCCC(O)(c1ccccc1)c1ccccn1 (some centres not stated) | inactive | inactive | inactive | inactive | inactive | inactive | inactive | inactive | inactive | inactive | inactive | inactive | inactive |  | inactive | inactive |  |  |  | 
9 | C/C=C/C(=O)CCCC | inactive | inactive | inactive | inactive | inactive | inactive | inactive | inactive | inactive | inactive | inactive | inactive | inactive | inactive | inactive | inactive |  |  |  | 
10 | O=C(O)COc1ccc2ccccc2c1 | inactive | inactive | inactive | inactive | 39.9 µM (active) | inactive | inactive | inactive | inactive | inactive |  | inactive | inactive | inactive | inactive | inactive |  |  |  | 
11 | CC(=O)Oc1ccc(C(C)=O)cc1 | inactive | inactive | inactive | inactive | inactive | inactive | inactive | inactive | inactive | inactive | inactive | inactive | inactive | inactive | inactive | inactive |  |  |  | 
12 | CC(=O)Nc1ccc(OCCOCCOc2ccc(NC(C)=O)cc2)cc1 | inactive | inactive | inactive | inactive | inactive | inactive | inactive | inactive | inactive | inactive | inactive | inactive | inactive | inactive | inactive | inactive | inactive |  | -16.6% [at 42.5 µM] | 
13 | O=Cc1ccc(C(=O)O)cc1 | inactive | inactive | inactive | inactive | inactive | inactive | inactive | inactive | inactive | inactive | inactive | inactive | inactive | inactive | inactive | inactive |  |  |  | 
14 | COC(C)(C)CC(C)=O | inactive | inactive | inactive | inactive | inactive | inactive | inactive | inactive | inactive | inactive |  | inactive | inactive | inactive | inactive | inactive |  |  |  | 
15 | CC/C=C\CCCCCCCCCCOC(C)=O | inactive | inactive | inactive | inactive | inactive | inactive | inactive | inactive | inactive | inactive | inactive |  | inactive |  | inactive | inactive | inactive |  | 0.807% | inactive
16 | C[C@@H](CN1CC(=O)NC(=O)C1)N1CC(=O)NC(=O)C1 | inactive | inactive | inactive | inactive | inactive | inactive | inactive | inactive | inactive | inactive |  | inactive | inactive |  | inactive | inactive | inactive |  | 3.58% [at 42.5 µM] | 
17 | Cc1ccccc1OCC(=O)O | inactive | inactive | inactive | inactive | inactive | inactive | inactive | inactive | inactive | inactive |  | inactive | inactive | inactive | inactive | inactive |  |  | 0.72% | 
